In the supplement of paper PMC6555819:

Tests used:
Test in all cases: PBM binding z-score (relative to random genomic background probes); higher = stronger binding; sequences stand for … in GC…GCGATTGACAGCGTAGAATGAAGG
[1] = test system: RARb homodimer (NR concentration 270 nM)
Summary of the method: (§1)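 For binding z-scores, the reference was random background probes on custom Agilent 4×180K protein-binding microarrays. These arrays were incubated 1 h with ligand-free nuclear receptor dimers in PBS pH 7.4, 2% milk, 0.02% Triton X-100, 1 mM DTT, 0.2 mg/mL BSA and 0.4 mg/ml salmon testes DNA. Fluorescence was scanned after antibody detection of each partner (one per run) and regression-normalized.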

[2] = test system: RARg:RXRa (NR concentration 270 nM, RXRa partner concentration 90 nM)
Summary of the method: as §1

[3] = test system: RARg homodimer (NR concentration 270 nM)
Summary of the method: as §1

[4] = test system: RXRa DBDmut IVT, anti-RXR (DBD mutation: RXRa K156A/R161A, NR concentration 90 nM)
Summary of the method: as §1

[5] = test system: RXRa homodimer (NR concentration 180 nM)
Summary of the method: as §1

[6] = test system: THRa:RXRa (NR concentration 90 nM, RXRa partner concentration 90 nM)
Summary of the method: as §1

[7] = test system: THRa homodimer (NR concentration 90 nM)
Summary of the method: as §1

[8] = test system: VDR homodimer (NR concentration 270 nM)
Summary of the method: as §1

Row | Sequence | PBM binding z-score [1] | PBM binding z-score [2] | PBM binding z-score [3] | PBM binding z-score [4] | PBM binding z-score [5] | PBM binding z-score [6] | PBM binding z-score [7] | PBM binding z-score [8]
1 | TCATATAGGTAAATGCTAGGTGAAAGTTCGATCT | 1.2 | 0.926 | 0.552 | 1.97 | 1.35 | 1.75 | 0.835 | 0.742
2 | ACAGACAGGTGAGTGAAGGTAACGCAGCTGGACG | 0.215 | 0.259 | 0.522 | -0.546 | 0.362 | 1.83 | -0.423 | -0.319
3 | ATGTGTAGGTTAAGGGTCATTCAGGTTGGTTCGC | 4.06 | 4.95 | 3.99 | 2.14 | 6.33 | 3.69 | 2.32 | 5.37
4 | AGAACGAGGGCACGCTGAGGTGATAGCAGAGTAG | 1.66 | 2.8 | 2.65 | 1.51 | 1.77 | 3.45 | 1.21 | 1.04
5 | GGAACGAGGGCAAGCTGATAGCAGAGTTTGATGG | 0.957 | 1.17 | 1.95 | 1.68 | 0.6 | 0.878 | -0.593 | 1.03
6 | CGAACTAGGTCATCCAGGACAGTGATTACATTGA | 1.77 | 4.03 | 5.13 | 2.49 | 3.37 | 3.68 | 2.14 | 2.32
7 | CCTCGGAGGACAACAGGAGGTCAGAGCGGCCAGA | 3.6 | 3.74 | 3.91 | 0.253 | 2.11 | 2.87 | 1.31 | 1.51
8 | GCGACTGGGGCAAAGCAGGTTACAATAAGGTTGG | 1.15 | 0.682 | 0.779 | -0.0572 | 0.668 | 3.11 | 0.0569 | -0.351
9 | TAGCCTAGGTCATTGGGCCAGTGTAGTACGCATC | 3 | 3.57 | 4.14 | 1.61 | 2.7 | 2.94 | 0.8 | 1.07
10 | ATCTCTAGGTAACAAGTTCATTGAAAGAGAGGAC | 2.29 | 2.04 | 1.72 | 2.49 | 1.8 | 2.14 | 1.24 | 5.08
11 | GCTGCTAGGTCAAGTTGGTCAGCTAACGGGTACG | 3.78 | 4.49 | 5.42 | 1.81 | 3.03 | 2.96 | 1.13 | 0.704
12 | CATATAGGGTCAGCTAGGCCAGAGTAGGGACGGC | 3.33 | 4.41 | 4.49 | 1.48 | 4.2 | 3.37 | 1.12 | 1.02
13 | CGACCAAGGTCAGAGAGGTCAGTGAATGCCGAGT | 5.37 | 6.34 | 7.04 | 3.34 | 5.82 | 4.15 | 2.11 | 5.63
14 | CGATCTAGGTCATCCAGGACAGTGAATACATTGA | 3.01 | 4.03 | 4.66 | 2.18 | 2.71 | 3.78 | 2.35 | 2.06
15 | TCTCGGAAGACACGAAAGGTCAGAGCTCGACATC | 4.18 | 4.01 | 4.27 | 1.06 | 4.27 | 2.58 | 0.266 | 0.21
16 | CAGCCTAGGTCAGGGCCAGGATAGGAGGAACGTT | 2.32 | 3.04 | 3.91 | -0.715 | 1.53 | 2.31 | 0.538 | -0.171
17 | CGTCCAAGGTCATAGGAGGTCAGTGGAGACAGAT | 5.3 | 6.84 | 6.98 | 4.09 | 6.82 | 5.36 | 3.57 | 4.82
18 | CCTTGGAGGACAACAGGAGGTCAGAGCTGCCAGA | 3.58 | 3.49 | 3.03 | 0.451 | 2.08 | 2.88 | 1.13 | 1.24
19 | AGAACGAGGGCAATGATTTGATAGCACGGGTGGC | 0.954 | 0.982 | 1.4 | 1.64 | 0.834 | 0.95 | 0.00137 | 0.721
20 | TCTTGTAGATCAAAGGTTAAGCAAGCCGAAGCCT | 1.9 | 1.98 | 0.759 | 0.824 | 3.56 | 1.51 | -0.503 | -0.138
21 | TCTTGTAGATCAACCAGGTTAAGAAAGCCTGAGT | 0.615 | 0.0614 | -0.146 | 0.718 | 0.38 | 0.777 | 0.123 | 0.207
22 | GGAACGAGGGCAAAGTTGACAGCATCTGTCGACG | 1.58 | 2.77 | 2.16 | 2.56 | 2.76 | 1.67 | -0.266 | 1.24
23 | AGTCAAAGTTCAGGACAAGGTAACGTAAAGCACG | 3.29 | 5.05 | 5.13 | 3.14 | 3.26 | 4.05 | 2.59 | 2.15
24 | CCTTACGGGTCACGATGTTATAGCACGACGAGCG | 3.21 | 5.22 | 5.07 | 0.775 | 5.71 | 2.88 | 0.472 | 0.567
25 | ACTAGTTGGTCAGCTGAGGGCACACACAATTCGG | 2.11 | 0.999 | 1.42 | 0.326 | 0.707 | 3.55 | 1.29 | 0.929
26 | TCTTGTAGATCAGCAGCTTAAGAAAGCTGGCCAA | -0.684 | -0.435 | -0.915 | 0.258 | -0.355 | -0.626 | -0.605 | -0.685
27 | GAAACAGGGTCAAGGCCAGAGTACGCGTATTGAT | 4.02 | 5.52 | 5.06 | 2.9 | 6.17 | 3.85 | 1.44 | 2.56
28 | TCGAGTAGGTTAGGGCCATTCAGAATGGCGTCGA | 0.309 | -0.0137 | 0.11 | -0.0874 | 0.299 | 0.672 | -0.173 | -0.211
29 | GCAGACAGGTGAAACGCAGGTACCTCAGGGTGGC | -0.353 | 0.0657 | 0.145 | -0.949 | 0.343 | 0.295 | -0.722 | -0.935
